High-throughput results deposited in PubChem BioAssay by National Center for Advancing Translational Sciences (NCATS).
Pf Dd2 growth = qHTS Primary assay for Inhibitors of Plasmodium falciparum Dd2 growth in vitro. P. falciparum Dd2 growth, SYBR Green, 72 h. Potency, µM (series often up to 28.9 µM), without a hit: at the highest dose activity, negative = inhibition, most hits filed as inhibitors. 120,000 tested, 4.3% active; active means well fitted inhibition curve with a large enough effect;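 further: plate controls were DMSO vehicle for no effect and reference drug for full effect; nearly all actives have a fitted effect of over 65% in size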
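Infected erythrocytes (Dd2, 0.3% parasitemia, 2.5% hematocrit final) are added to compound in RPMI-1640/Albumax II medium, grown 72 h at 37C in low oxygen, then lysed with saponin/Triton-X containing SYBR Green and read by fluorescence.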
Numbers without * were called inactive; i = inactive; ! = not confirmed by another sample; [ ] = dose if it differs, or a comment. The sample as a whole holds a higher share of hits than the screen did. Potency means the concentration at half of the fitted maximal effect.

SMILES	Pf Dd2 growth
CC(C)NC(=O)c1nc(-c2cccc(C(F)(F)F)c2)c2ccccn12	-10%[44.1 µM]
CCNC(=O)O[C@@H]1CO[C@H]2[C@@H]1OC[C@@H]2NS(=O)(=O)c1ccc2ccccc2c1	23%[44.1 µM]
CCOc1cc(C(=O)Nc2ccc3nc(Nc4cccc(Cl)c4)cc(C)c3c2)cc(OCC)c1OCC	2µM*
Cc1ccc(-c2nnc3c4ccccc4c(-c4ccccc4)nn23)cc1	19%
O=c1[nH]c(C2CCCN(Cc3cccc(Cl)c3)C2)nc2ccc(F)cc12 (stereo not drawn)	10µM*!
CC(C)CCN1CCOc2ccc(C(=O)NCc3ccccc3F)cc2C1	0%
CS(=O)(=O)N1CCCC(c2nc(-c3ccccc3)no2)CCNC(=O)CC1 (stereo not drawn)	-9%
COc1ccc(C2=NS(=O)(=O)N(C)C(C(=O)Nc3ccc(OC(F)(F)F)cc3)=C2)cc1	-13%
CC1(C(=O)N2CCCC(CCc3ccc(F)c(F)c3)C2)CC1 (stereo not drawn)	i
CCCC1(CO)CCCN(C(=O)CCn2ccc(=O)[nH]c2=O)C1 (stereo not drawn)	-19%
CCN1c2cc(C(=O)NCc3ccccc3C)ccc2C(=O)N2CCCCCC21 (stereo not drawn)	6.3µM*
O=C1c2ccccc2CN1C1CCN(Cc2cccc3ccccc23)CC1	-30%
CCN1C(=O)c2ccccc2Sc2ccc(NC(=O)c3ccc(C#N)cc3)cc21	23%
O=C1NC2(CCN(C(=O)c3ccc(F)cc3)CC2)COc2ccccc21	-12%
Cn1nc(C2CCCN(C(=O)C3CCCC3)C2)n(Cc2ccccc2)c1=O (stereo not drawn)	-15%
Cc1ccc(NC(=O)CN2C(=O)COc3ccc(S(=O)(=O)N4CCOCC4)cc32)cc1N(C)C	12%
CO[C@H]1[C@H](NC(=O)c2cc3ccccc3[nH]2)c2ccccc2C12CCNCC2	-5%
Cc1cccc(Cn2c(SCc3ccc(C(=O)NCCc4ccccc4)cc3)nc3cccnc32)c1	11µM*
COCc1noc(CC2CCOC3(CCN(C(=O)c4ccc5cc[nH]c5c4)CC3)C2)n1 (stereo not drawn)	-12%
COc1ccc(-c2nc3sc(CCNC(=O)c4ccc(C(C)(C)C)cc4)c(C)n3n2)cc1	1.1µM*
Cc1ccc(Cn2nnc3c(=O)[nH]c(C4CCN(C(=O)Cc5ccccc5F)CC4)nc32)cc1	-27%
CCc1ccc(-c2[nH]nc3nc(-c4cc(OC)ccc4OC)cc(C(=O)O)c23)cc1	-17%
Cc1ccc(S(N)(=O)=O)cc1C(=O)N1CCC2(CCCNC2=O)C1 (stereo not drawn)	-7%
COc1ccccc1NC(=O)Cn1c(-c2ccccc2)nc(C)cc1=O	-63%
O=C(NC1CC(=O)N(Cc2cccc(F)c2)C1)c1ccccc1-n1cccn1 (stereo not drawn)	1%
SMILES	Pf Dd2 growth
O=C(CC1N=C2c3ccccc3N=C(SCc3ccccc3F)N2C1=O)NCCc1ccccc1 (stereo not drawn)	-19%
Cc1ccc(NC(=O)Nc2cc3c(cc2N2CCCCC2)n(C)c(=O)n3C)cc1Cl	i
CC(C)N1CCN(C(=O)CCC[C@@H]2[C@H]3CCCN4CCC[C@@H](CN2C(=O)c2ccccc2)[C@@H]34)CC1	-21%
COc1ccc(N2CCN(C(=O)c3ccc4c(c3)N(Cc3cc(C)ccc3C)C(=O)c3ccccc3S4=O)CC2)cc1 (stereo not drawn)	-17%
Cc1nn2c(c1-c1ccccc1OCc1ccccc1)N(Cc1cccc(O)c1)CCC2	2.2µM*
Cc1ccccc1C(=O)N1C(C(=O)N2CCOCC2)COC12CCC(C)CC2 (stereo not drawn)	-17%
COc1ccc(CN2C[C@H]3CN(C(=O)CC(C)(C)C)CCN3C2=O)cc1	-18%[44.1 µM]
COc1ccc(OCc2nc(C(=O)N3CCCC(C(C)(C)O)C3)co2)cc1 (stereo not drawn)	-4%
CC(=O)NC[C@@H]1C=C(C)[C@H](CC(=O)N2CCN(C(C)=O)CC2)C[C@H]1C(C)C	-12%[44.1 µM]
Cn1c(=O)n(Cc2ccccc2)c(=O)c2c1nc1n2CCN1c1ccccc1	-4%
O=C(Cc1c[nH]c2ncc(-c3cccnc3)cc12)NC1CC1	i
COc1ccc(C2Cn3cnc(C(=O)N4CCC(C(=O)Nc5ccccc5OC)CC4)c3CO2)cc1 (stereo not drawn)	10µM*
O=C(c1ccc(Oc2ccc(CN3CCCC3)cc2F)nc1)N1CCCCC1	7.1µM*
Clc1ccc(-c2cnc([C@@H]3COCCN3C3CCOCC3)[nH]2)cc1	i
CCOC(=O)C1CCCN(C(=O)C2CCN(S(=O)(=O)c3c(C)noc3/C=C/c3ccccc3F)CC2)C1 (stereo not drawn)	23%
CC(C)C1=NOC2(CCCN(C(=O)c3ccccn3)C2)C1 (stereo not drawn)	17%[44.1 µM]
c1ccc(CCc2noc(-c3ccc(N4CCCOCC4)nc3)n2)cc1	-25%
COc1ccc(CN2CCC3(CC2)C(=NC2CCCC2)NC(=O)N3c2cc(F)cc(F)c2)cc1	-12%
CS(=O)(=O)N1CCN(S(=O)(=O)c2ccccc2)C[C@H]1C(=O)N[C@@H](CC1CCCCC1)C(N)=O	-8%
CCc1nnc2ccc(N3CCN(C)CC3)nn12	-1%
C=CCN(Cc1cnc(-c2cccc(C)c2)nc1)Cc1ccccn1	-24%
O=C(c1ccc(Cl)cc1)N1CC2(CCN(C3CCCCC3)C2)Cc2ccccc21 (stereo not drawn)	10µM*
CCc1ccc(NC(=O)c2ccc(Cn3nc(N4CCN(c5ccccc5)CC4)ccc3=O)o2)cc1	11µM*
CCOC(=O)C1=C(C)N(Cc2ccc(C(=O)N3CCCCC3)cc2)C(=O)CC1c1cccc(C)c1 (stereo not drawn)	5µM*
CN(C)c1ccc(NC(=O)CCn2ccn3nc4c(c3c2=O)CCCC4)cc1	4µM*
SMILES	Pf Dd2 growth
Fc1ccc(-c2cnc([C@@H]3COCCN3Cc3ccncc3)[nH]2)cc1	i
CCOc1cc(CN2CCOc3ccc(C(=O)NCc4ccccc4F)cc3C2)ccc1O	-7%
CC(C)CN1C(=O)c2cccn2CC1C(=O)NCc1ccco1 (stereo not drawn)	-4%
COC(=O)[C@@H]1Cc2c([nH]c3ccccc23)[C@H]2C[C@@H](N3CCCCC3)C[C@@H](c3ccccc3F)N21	4µM*
C(Cc1noc(C2CNC2)n1)OCC1CC1	5µM*
COc1ccc(NC(=O)CN2C(=O)CCc3cc(S(=O)(=O)N4CCOCC4)ccc32)cc1Cl	4%
O=C1NC2(CCN(Cc3ccccn3)CC2)Oc2ccccc21	-15%[44.1 µM]
O=C(Nc1cccc(OCc2cc(=O)n3c4c(sc3n2)CCCC4)c1)c1ccc(F)cc1	-19%
O=C1CC(c2ccccc2)N(C(=O)c2ccsc2)CCCCCN1 (stereo not drawn)	-6%
O=C(COc1ccc2ccccc2c1)NC1CC(=O)N(c2ccccc2)C1 (stereo not drawn)	11%
CN1CCc2nc3sc(C(=O)Nc4cccc(C#N)c4)c(N)c3cc2C1	-23%
CN(CC1CCOC1)C(=O)Nc1ccc(F)c(Cl)c1 (stereo not drawn)	45%[5.79 µM]
CCOc1cccc(C(=O)N2CCC(c3nc4ccccc4s3)CC2)c1	87%
COCCc1noc([C@@H]2CC(F)(F)CN2C(=O)c2ccn[nH]2)n1	-1%
O=C(Nc1ccccc1)c1cnc2n1CCN(Cc1cccc(O)c1)CC2	-19%[44.1 µM]
